From PubChem BioAssay AID1822 (The Scripps Research Institute Molecular Screening Center, 2009)
Hit rate of the full screen: of about 290,000 compounds, about 3,500 (1.2%) were called active. The full list was thinned out, with actives kept by preference. Values without a mark were called inactive.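 The calls were made as follows: active = inhibition above the campaign mean inhibition over all tested compounds plus 3 SD (cut at about 28% in these data); inactive = the rest.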

system: M18 aspartyl aminopeptidase (Plasmodium falciparum 3D7); test: inhibition of P. falciparum M18 aminopeptidase – biochemical, QFRET, recombinant enzyme, primary screen (AID 1822); settings: recombinant PfM18AAP, H-Glu-NHMec fluorogenic cleavage; at 7.35 µM; active compounds read high;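 also: 0% = plate median of test compound wells and 100% = 2 mM ZnCl2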

| SMILES | inhibition |
| --- | --- |
| CC1(C(=O)N/N=C/c2cc3c(cc2Br)OCO3)CC1(Br)Br (stereo unspecified) | 7.28% |
| COc1ccccc1CCNC(=O)C1CCN(C(=O)/C=C/c2ccccc2)CC1 | -9.1% |
| CCn1c(SCC(=O)NC2CC2)nnc1-c1ccncc1 | -8.99% |
| O=C(CCc1ccccc1)Nc1ncc([N+](=O)[O-])s1 | 4.6% |
| CC(C)c1ccc(NC(=S)NC2CC3C=CC2C3)cc1 (stereo unspecified) | -6.48% |
| COc1cccc(/C=N/Nc2ccc(Cl)nn2)c1 | 18.6% |
| Cc1cc(-c2ccc(/C=N/n3cnnc3)o2)c([N+](=O)[O-])cc1C | 44.5% (active) |
| NC(=O)C1CCCN(CC(=O)N2CCN(c3ccccc3)CC2)C1 (stereo unspecified) | 0.08% |
| Oc1ccc(/C=N/NC2=NCCCCC2)c(O)c1 | 40.1% (active) |
| COC(=O)c1c(NC(=O)CCCC(=O)O)sc2c1CCCCC2 | 29.6% (active) |
| COc1ccc(OCC(=O)Nc2nnc(-c3ccco3)s2)cc1 | 29.5% (active) |
| CC(=O)c1ccc(N2CCN(CC(O)c3ccccc3)CC2)cc1 (stereo unspecified) | -0.23% |
| C/C(Cc1ccccc1)=N\NC(=O)CNC(=O)c1ccccc1Cl | 6.33% |
| COc1cccc(/C=N/Nc2ncc(C(F)(F)F)cc2Cl)c1O | 12.8% |
| O=C(Nc1ccccc1Cl)Nc1cccc2cccnc12 | 6.47% |
| CCN(CC)CCCNC(=O)c1cc2c(=O)[nH]c3ccc(C)cc3c2s1 | 0.43% |

| SMILES | inhibition |
| --- | --- |
| CC(C)C(=O)Nc1nnc(SCC(=O)N2C(C)CCCC2C)s1 (stereo unspecified) | -5.69% |
| Cc1nn(C(C)(C)C)c(OC(=O)CC(C)C)c1S(=O)(=O)c1ccccc1 | 3.62% |
| OCCNc1nc2ccccc2n1-c1ncnc2sc3c(c12)CCC3 | -6.82% |
| COc1cccc2sc(Nc3nc(C)c(C(C)=O)s3)nc12 | 7.92% |
| Cc1nnc(SCC(=O)NC2CCCC2)s1 | 5.86% |
| COc1ccc(OC)c(/C(C)=N\NC(=O)c2cc3cc(Cl)ccc3n2C)c1 | 3.86% |
| CC(=O)N1c2ccc(S(=O)(=O)NCCC(=O)N(C)C3CCCCC3)cc2CC1C (stereo unspecified) | 0.68% |
| Oc1ccc(N2CCN(C(=S)NCc3ccccc3)CC2)cc1 | 36.6% (active) |
| CCn1ccnc1CNC(=O)CC1C(=O)NCCN1CCCc1ccccc1 (stereo unspecified) | 7.75% |
| O=C(O)c1cccc2c1C(=O)N(C1CCCC1)C2 | -3.09% |
| O=c1c2cc([N+](=O)[O-])ccc2nc2n1CCC2 | 3.84% |
| CC(=O)Oc1ccc(N(C(C)=O)S(=O)(=O)c2ccc3ccccc3c2)cc1Br | -1.42% |
| O=C(CO/N=C/c1ccccc1OC(F)F)NC1CCCC1 | 3.38% |
| CC(=O)Oc1ccc(-c2cccc(C(=O)N3CCCCC3)c2)cc1 | 0.56% |
| O=C(CCC1CCN(C(=O)c2cccc(Cl)c2F)CC1)Nc1ccccc1 | 4.45% |
